# Source: PubChem BioAssay (NCI)
# Compounds without any hit were thinned out: in the full panel of roughly 83,000, 20% have a hit.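 Growth was measured after 48 h exposure to one concentration of compound in 96-well plates. Values under 10 count as active.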 Active and inactive are the calls of the source.
# System: MALME-3M melanoma
# Assay: NCI-60 one-dose screen, 48 h (100 = growth as untreated, 0 = no growth, -100 = all killed)
# Conditions: 10 µM unless noted
row,SMILES,growth
1,COc1cccc(/C=C2\Oc3cc(OCCN4CCCC4)ccc3C2=O)c1,104% (inactive)
2,COc1ccc(-c2nc3ccc(-c4nc5ccc(N6CCN(c7ccncc7)CC6)cc5[nH]4)cc3[nH]2)cc1OC,-25% (active)
3,Cc1ccc(C2=NN3C(C2)c2cc(Br)ccc2OC32CCN(Cc3ccccc3)CC2)o1 (centres undefined),103% (inactive)
4,COc1cc2c(cc1-c1c(C)noc1C)ncc1nc(-c3ccccn3)n([C@H](C)COC(F)F)c12,70.1% (inactive)
5,Cc1oc(-c2ccc(Cl)cc2Cl)cc1C(=O)Nc1nccs1,85.1% (inactive)
6,COc1ccc2c(c1)c(-c1nonc1-c1cn(C)c3ccccc13)cn2C,51.9% (inactive)
7,COC(=O)c1ccc(NC(=O)c2ccc(-c3cccc([N+](=O)[O-])c3)o2)cc1,90.3% (inactive)
8,COc1cccc(C2=NN3C(C2)c2cc(Br)cc(OC)c2OC32CCN(Cc3ccccc3)CC2)c1 (centres undefined),99.7% (inactive)
9,O=C1c2cc3c(cc2-c2c1c1cc(F)c(F)cc1c(=O)n2CCCn1ccnc1)OCO3,-4.79% (active)
10,Cc1ccc2c(C(C[N+](=O)[O-])c3ccccc3F)c(-c3ccccc3)[nH]c2c1 (centres undefined),46.1% (inactive)
11,Cc1ccccc1COc1ccc(-c2onc(C)c2-c2ccc(Cl)cc2)cc1,59.8% (inactive)
12,COC[C@H](C)n1c(C2CCOCC2)nc2cnc3cc(-c4c(C)noc4C)c(OC)cc3c21,75.7% (inactive)
13,C#CCOc1ccc2ncnc(NCc3cccc(NC(=O)CCl)c3)c2c1,57.4% [8.25 µM] (inactive)
14,COc1cc(-c2nn(C)nc2-c2cc3ccccc3s2)cc(OC)c1OC,76.1% (inactive)
15,O=C1NC(=S)N[C@H]1CC(=O)n1cnc2ccccc21,98.2% (inactive)
16,O=S(=O)(Nc1ccc(I)cc1F)c1ccc(-c2cnc(C3CC3)o2)cc1,50.9% (inactive)
17,CC[C@@H](C(=O)[C@@H](C)[C@@H](O)[C@H](C)[C@@H]1O[C@@H]([C@@H](CC)C(=O)O)CC[C@@H]1C)[C@H]1OC2(C=C[C@@H](O)[C@]3(CC[C@@](C)([C@H]4CC[C@](O)(CC)[C@H](C)O4)O3)O2)[C@H](C)C[C@@H]1C (some centres undefined),-90.7% (active)
18,CCOC(=O)c1csc(NC(=O)COc2cccc(/C=C3\CSc4ccccc4C3=O)c2)n1,-52.6% (active)
19,CN1CCN(c2ccc3nc(-c4ccc(OCCCCN5CCN(CCCCN6C(=O)c7cccc8cccc(c78)C6=O)CC5)cc4)[nH]c3c2)CC1,28% (inactive)
20,Cc1ncc(C(=O)Nc2ccc(CN3CCN(C)CC3)c(C(F)(F)F)c2)cc1C#Cc1cnc2cccnn12,-72% (active)

row,SMILES,growth
1,Cc1nc2c3c(-c4ccccc4)c(-c4ccccc4)oc3ncn2n1,109% (inactive)
2,O=C(N/N=C/c1ccccc1O)c1ccccc1Nc1ccnc(C(F)(F)F)c1,-0.966% (active)
3,COC(=O)[C@]12CCC(C)(C)C[C@H]1[C@H]1C(=O)C[C@@H]3[C@@]4(C)c5c([nH]c6ccccc6c5=O)C(C)(C)[C@@H]4CC[C@@]3(C)[C@]1(C)CC2,88.1% (inactive)
4,COc1ccc(-c2n[nH]nc2-c2csc3ccccc23)cc1OC,56.9% (inactive)
5,O=C1c2ccccc2C(=O)c2c(N=Nc3[nH]c(=S)[nH]c3O)cccc21,45.4% (inactive)
6,Cn1c(NCCc2ccc(O)c(O)c2)nc2c1c(=O)n(Cc1ccc(Br)cc1)c(=O)n2C,81.4% (inactive)
7,Cc1ccc(/C=C2\SC(=S)N(CC(=O)NCCCN3CCOCC3)C2=O)cc1,95.1% (inactive)
8,Cc1ccc(C2Oc3ccccc3C3CC(c4cccs4)=NN32)cc1 (centres undefined),95.1% (inactive)
9,C=CC(=O)Nc1cccc(-c2nc(SC)nc(NCCc3ccc(OC)c(OC)c3)c2C#N)c1,54.8% (inactive)
10,Cc1nc(/N=C(\N)NC(=O)Nc2cccc([N+](=O)[O-])c2)sc1C,78.2% (inactive)
11,COc1ccc(-n2nc(C)c3c(Nc4ccc(NC(=O)Nc5ccc(Cl)c(C(F)(F)F)c5)cc4)ncnc32)cc1,-27.5% (active)
12,O=C(/C=C/c1cccc([N+](=O)[O-])c1)c1ccc(O)c(CN2CCN(c3cc4c(cc3F)c(=O)c(C(=O)O)cn4C3CC3)CC2)c1,78.2% (inactive)
13,CCC([N+](=O)[O-])S(=O)(=O)c1ccc(C)cc1 (centres undefined),143% (inactive)
14,Cc1cn2c(/C=C3/C(=O)Nc4c3ccc3ccccc43)c(C(F)(F)F)nc2s1,42.4% (inactive)
15,O=C1c2cc3c(cc2-c2c1c1ccc(F)cc1c(=O)n2C[C@H](O)[C@@H](O)[C@H](O)CO)OCO3,-54.6% (active)
16,O=C(Nc1cccc2[nH]c(C(F)(F)F)nc12)c1ccc(-n2cnnn2)cc1,84.5% (inactive)
17,Fc1ccc(CNc2cccc3[nH]c(C(F)(F)F)nc23)cc1,103% (inactive)
18,O=C1c2cc3c(cc2-c2c1c1ccc(F)cc1c(=O)n2CCCNCCO)OCO3,-72.2% (active)
19,N#CN1CC[C@H](C(=O)Nc2cc3cc(C(N)=O)ccc3cn2)C1,-21.8% (active)
